Some test systems named below: HCT-15 colon; HT29 colon; SNB-75 CNS; SNB-19 CNS; U251 CNS; PC-3 prostate; SK-MEL-5 melanoma; UACC-62 melanoma; LOX IMVI melanoma; SK-MEL-28 melanoma; SK-MEL-2 melanoma; EKVX NSCLC; SN12C renal; UO-31 renal; TK-10 renal; ACHN renal; CAKI-1 renal; CCRF-CEM leukemia; MOLT-4 leukemia.
Common to all, as to assay: NCI-60 one-dose screen, 48 h (100 = growth as untreated, 0 = no growth, -100 = all killed)
Holding throughout (details): 10 µM unless noted

The panel holds about 83,000 compounds, 20% with a hit somewhere; the sample as a whole holds those more often.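 Assay: single dose, 48 h. Readout: percent growth (0 = no net growth; negative = cell death). Active: <10.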 Unmarked numbers belong to inactive results. Calls of active or inactive are those of the source.

As for `CCOC(=O)CCN(CC(C)C)C(=S)Nc1ccccc1`, the growth with HCT-15 colon is 99.5%; in the assay on HT29 colon, 105%; with SNB-75 CNS, 105%; in the assay on SNB-19 CNS it was 99.9%; with U251 CNS it was 100%; in the assay with PC-3 prostate, 105%. The growth in the assay with SK-MEL-5 melanoma was 102%; with UACC-62 melanoma it was 99.8%; in the assay on LOX IMVI melanoma, 105%; in the assay on SK-MEL-28 melanoma, 106%; in the assay on SK-MEL-2 melanoma, 102%; with EKVX NSCLC, 100%. For the same compound, the growth in the assay on SN12C renal was 98.3%; in the assay on UO-31 renal, 94.4%; with TK-10 renal, 104%; in the assay on ACHN renal it was 101%; in the assay on CAKI-1 renal, 102%; in the assay with CCRF-CEM leukemia it was 118%. In addition, the growth in the assay with MOLT-4 leukemia is 100%.
As for `O=C(Nc1ccc(F)cc1)Nc1ccc(NC(=O)c2cc(Cl)nc3ccccc23)cc1`, the growth with HCT-15 colon was 98.7%; in the assay with HT29 colon, 65.3%; with SNB-75 CNS it was 67.2%; with SNB-19 CNS it was 49.7%; in the assay with U251 CNS, 62.8%; with PC-3 prostate, 59.4%. The growth in the assay with SK-MEL-5 melanoma is 70.1%; in the assay on UACC-62 melanoma, 72%; in the assay on LOX IMVI melanoma it was 55%; in the assay with SK-MEL-28 melanoma it was 77.7%; with SK-MEL-2 melanoma, 90.3%; in the assay with EKVX NSCLC it was 89.2%. Also, the growth with SN12C renal was 73.6%; in the assay on UO-31 renal it was 83.1%; in the assay on TK-10 renal, 83.5%; with ACHN renal it was 102%; in the assay on CAKI-1 renal it was 78.5%; in the assay with CCRF-CEM leukemia it was 41.9%. Further, in the assay with MOLT-4 leukemia, the growth was 64.2%.
`c1ccc(-c2c(-c3ccccc3)[n+](Cc3ccc4ccccc4c3)c(-c3cccc4ccccc34)n2Cc2ccc3ccccc3c2)cc1`: the growth in the assay with HCT-15 colon is -52.9% (active); in the assay on HT29 colon, -49.7% (active); in the assay with SNB-75 CNS it was -57.9% (active); with SNB-19 CNS, -68.9% (active); in the assay on U251 CNS it was -94.9% (active); in the assay on PC-3 prostate, -60.8% (active). Moreover, the growth with SK-MEL-5 melanoma is -98.4% (active); with UACC-62 melanoma, -64.8% (active); with LOX IMVI melanoma, -98.9% (active); in the assay with SK-MEL-28 melanoma, -71.8% (active); in the assay on SK-MEL-2 melanoma it was -77.9% (active); in the assay with EKVX NSCLC, -10.9% (active). The growth in the assay on SN12C renal was -81.6% (active); with UO-31 renal, -93.5% (active); in the assay on TK-10 renal, -78% (active); in the assay on ACHN renal, -100% (active); with CAKI-1 renal, -97.2% (active); in the assay on CCRF-CEM leukemia, 1.74% (active). Further, in the assay with MOLT-4 leukemia, the growth was -25.8% (active).
In the case of `N#Cc1c(NCc2ccccc2I)sc2c1CCCCC2`, the growth in the assay on HCT-15 colon is 94.8%; with HT29 colon, 99.8%; in the assay with SNB-75 CNS, 84.8%; with SNB-19 CNS, 97.7%; with U251 CNS, 90%; in the assay with PC-3 prostate, 98.8%. In addition, the growth with SK-MEL-5 melanoma was 98.2%; in the assay with UACC-62 melanoma it was 69.5%; with LOX IMVI melanoma, 91.1%; with SK-MEL-28 melanoma, 110%; in the assay on SK-MEL-2 melanoma it was 105%; in the assay with EKVX NSCLC, 78.8%. The growth in the assay on SN12C renal was 96.9%; in the assay with UO-31 renal, 79.7%; in the assay with TK-10 renal, 109%; in the assay with ACHN renal, 97.7%; in the assay on CAKI-1 renal it was 74.8%; in the assay on CCRF-CEM leukemia it was 94.4%. In addition, the growth in the assay on MOLT-4 leukemia is 84.2%.
`Cc1ccccc1NS(=O)(=O)c1cccc(C(=O)Nc2ccc(Br)cc2)c1`: the growth in the assay with HCT-15 colon was 37.3% [25 µM]; with HT29 colon it was 47.8% [25 µM]; in the assay on SNB-75 CNS it was 53.7% [25 µM]; with SNB-19 CNS, 42.9% [25 µM]; with U251 CNS, 53% [25 µM]; with PC-3 prostate it was 27.3% [25 µM]. Moreover, the growth with SK-MEL-5 melanoma is -38.9% [25 µM] (active); in the assay on UACC-62 melanoma it was 25.9% [25 µM]; in the assay on LOX IMVI melanoma, 39.2% [25 µM]; with SK-MEL-28 melanoma, 60% [25 µM]; in the assay on SK-MEL-2 melanoma it was 42.9% [25 µM]; in the assay with EKVX NSCLC it was 16.6% [25 µM]. The growth is 42.9% [25 µM] in the assay with SN12C renal; 22.8% [25 µM] in the assay on UO-31 renal; 55.9% [25 µM] in the assay with TK-10 renal; 47% [25 µM] in the assay on ACHN renal; 26.2% [25 µM] in the assay with CAKI-1 renal; 42.4% [25 µM] with CCRF-CEM leukemia. Moreover, the growth with MOLT-4 leukemia is 26.9% [25 µM].
On to `O=C(Nc1cccc(C2=NCCN2)c1)c1ccc(-c2ccc(C(=O)Nc3cccc(C4=NCCN4)c3)cc2)cc1`, for which the growth with HCT-15 colon is 82.6%; in the assay on HT29 colon, 84.5%; with SNB-75 CNS it was 82%; in the assay with SNB-19 CNS, 87%; in the assay with U251 CNS, 86.3%; in the assay on PC-3 prostate, 97.7%. In addition, the growth with SK-MEL-5 melanoma is 36.9%; with UACC-62 melanoma, 68.1%; with LOX IMVI melanoma, 97.9%; in the assay with SK-MEL-28 melanoma, 46.3%; in the assay with SK-MEL-2 melanoma, 105%; in the assay with EKVX NSCLC, 95.8%. Besides, the growth in the assay with SN12C renal is 61.7%; in the assay with UO-31 renal it was 99.1%; in the assay on TK-10 renal, 138%; in the assay on ACHN renal it was 98.4%; with CAKI-1 renal, 107%; in the assay with CCRF-CEM leukemia, 89.1%. Also, the growth in the assay on MOLT-4 leukemia was 80.9%.
On to `COc1cc2oc(-c3cccc(C(=O)Nc4ccc(Cl)cc4)c3)cc(=O)c2c(O)c1OC`, for which the growth with HCT-15 colon is 70.2%; with HT29 colon it was 66.2%; in the assay on SNB-75 CNS it was 24.4%; with SNB-19 CNS, 28.4%; in the assay on U251 CNS it was 23%; with PC-3 prostate it was 55.1%. The growth with SK-MEL-5 melanoma is 58.7%; in the assay on UACC-62 melanoma, 42.7%; in the assay on LOX IMVI melanoma it was 69.8%; in the assay with SK-MEL-28 melanoma, 67.8%; with SK-MEL-2 melanoma, 83.1%; with EKVX NSCLC it was 77.2%. The growth is 41.5% in the assay on SN12C renal; 47% in the assay on UO-31 renal; 75.5% in the assay with TK-10 renal; 33.4% in the assay with ACHN renal; 55% in the assay with CAKI-1 renal; 75.6% with CCRF-CEM leukemia. Also, the growth with MOLT-4 leukemia is 74.1%.
As for `c1ccc(-c2cn3c(ccc4ccccc43)n2)cc1`, the growth with HCT-15 colon was 30.6%; in the assay on HT29 colon, 19.8%; with SNB-75 CNS it was 51.9%; in the assay on SNB-19 CNS, 65%; in the assay with U251 CNS, 51.8%; with PC-3 prostate it was 72.2%. Further, the growth with SK-MEL-5 melanoma was 27.4%; in the assay on UACC-62 melanoma, 43.5%; with LOX IMVI melanoma, 52.3%; with SK-MEL-28 melanoma, 68.5%; in the assay with SK-MEL-2 melanoma, 40.3%; in the assay with EKVX NSCLC, 73.2%. Besides, the growth in the assay with SN12C renal was 60.8%; in the assay with UO-31 renal it was 48.9%; in the assay on TK-10 renal it was 89.5%; in the assay on ACHN renal, 79.5%; in the assay on CAKI-1 renal, 38.6%; in the assay on CCRF-CEM leukemia, 65.1%. In the assay with MOLT-4 leukemia, the growth is 57.8%.
For `O=c1ccc(-c2nc(N3CCOCC3)c3ccccc3n2)c[nH]1`, the growth is 99.1% with HCT-15 colon; 101% in the assay with HT29 colon; 81.1% with SNB-75 CNS; 98.7% with SNB-19 CNS; 99.1% with U251 CNS; 93.5% in the assay with PC-3 prostate. For the same compound, the growth in the assay on SK-MEL-5 melanoma is 88.3%; with UACC-62 melanoma, 55.5%; in the assay on LOX IMVI melanoma, 98.3%; in the assay on SK-MEL-28 melanoma, 97.6%; in the assay with SK-MEL-2 melanoma it was 108%; in the assay on EKVX NSCLC, 59.2%. Also, the growth is 94.6% in the assay with SN12C renal; 83.1% with UO-31 renal; 87.3% with TK-10 renal; 93.1% in the assay with ACHN renal; 95.9% in the assay on CAKI-1 renal; 108% with CCRF-CEM leukemia. In the assay on MOLT-4 leukemia, the growth was 110%.
Regarding `COc1cccc(-c2nc3occn3c2-c2ccnc(NCCNS(=O)(=O)c3ccc(C(F)(F)F)cc3)n2)c1`, the growth was 80% in the assay with HCT-15 colon; 85.1% in the assay on HT29 colon; 87% with SNB-75 CNS; 98% with SNB-19 CNS; 101% in the assay with U251 CNS; 77.6% with PC-3 prostate. The growth in the assay with SK-MEL-5 melanoma was 82.5%; in the assay with UACC-62 melanoma, 66.5%; in the assay with LOX IMVI melanoma it was 93.3%; in the assay on SK-MEL-28 melanoma, 108%; in the assay on SK-MEL-2 melanoma, 98.2%; in the assay with EKVX NSCLC, 84.3%. In addition, the growth with SN12C renal is 88.6%; with UO-31 renal, 66.1%; in the assay with TK-10 renal it was 116%; with ACHN renal, 80.9%; with CAKI-1 renal, 64.3%; in the assay with CCRF-CEM leukemia, 92.1%. The growth with MOLT-4 leukemia is 75.3%.
On to `COc1ccc(C(=O)NNc2nc(Cl)nc(N3CCN(C(c4ccccc4)c4ccccc4)CC3)n2)cc1`, for which the growth was -37% (active) with HCT-15 colon; -57.3% (active) in the assay on HT29 colon; 61.5% with SNB-75 CNS; 45.4% in the assay on SNB-19 CNS; 71.4% in the assay with U251 CNS; -13.3% (active) in the assay with PC-3 prostate. Also, the growth is 90.7% in the assay on SK-MEL-5 melanoma; 33.1% in the assay on UACC-62 melanoma; -64.3% (active) in the assay on LOX IMVI melanoma; 53.9% with SK-MEL-28 melanoma; 48.8% in the assay with SK-MEL-2 melanoma; 82.4% in the assay with EKVX NSCLC. The growth was 21.1% in the assay with SN12C renal; 87% in the assay on UO-31 renal; 95% in the assay with TK-10 renal; 22.8% with ACHN renal; 21.2% in the assay with CAKI-1 renal; -8.69% (active) in the assay with CCRF-CEM leukemia. Also, the growth in the assay with MOLT-4 leukemia was -39.2% (active).
For `CC(Sc1nc2ccccc2c(=O)n1CCc1ccc(S(N)(=O)=O)cc1)C(=O)Nc1ccc(Cl)cc1` (stereo not drawn), the growth in the assay with HCT-15 colon is 67.9%; in the assay with HT29 colon it was 89.5%; in the assay on SNB-75 CNS it was 83.3%; with SNB-19 CNS it was 90.1%; in the assay on U251 CNS, 84.1%; in the assay with PC-3 prostate, 81.7%. Besides, the growth is 79.4% in the assay on SK-MEL-5 melanoma; 73.6% in the assay on UACC-62 melanoma; 88.3% with LOX IMVI melanoma; 105% in the assay with SK-MEL-28 melanoma; 80.9% in the assay with SK-MEL-2 melanoma; 70.3% in the assay on EKVX NSCLC. The growth in the assay on SN12C renal is 86.2%; in the assay with UO-31 renal it was 53.8%; in the assay with TK-10 renal it was 80.1%; with ACHN renal, 86.3%; in the assay on CAKI-1 renal, 75.6%; in the assay on CCRF-CEM leukemia, 63.7%. In addition, the growth in the assay with MOLT-4 leukemia is 68.3%.

The values are drawn from PubChem BioAssay (NCI).
